Source: PubChem
rRNA inh HTS: selective bacterial rRNA inhibition in E. coli; E. coli WT GFP vs humanized-ribosome RFP mutants, fluorescence, 24 h; stronger effect = lower value; DMSO median 0, no signal -100; 1.6% of 350,000 active; GFP signal change (wild-type ribosome), % (test concentration not listed); AID 720706;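 active = significant combined selectivity score with lowered wild-type GFP, culture density cut under 30%, mutant RFP and density less affected; inactive = any of these conditions unmet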
proKLK7 act: activators of human kallikrein-7 zymogen. purified proKLK7, EDANS-DABCYL substrate fluorescence; 100% is mature enzyme control, 0% vehicle. 0.9% of 370,000 active. activation, % at 7 µM. P49862;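 active = activation above the mean of all tested compounds plus 3 SD, computed per campaign excluding outliers beyond control limits, cut at about 13% in these data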
Target sequence (P49862 whole entry, looked up): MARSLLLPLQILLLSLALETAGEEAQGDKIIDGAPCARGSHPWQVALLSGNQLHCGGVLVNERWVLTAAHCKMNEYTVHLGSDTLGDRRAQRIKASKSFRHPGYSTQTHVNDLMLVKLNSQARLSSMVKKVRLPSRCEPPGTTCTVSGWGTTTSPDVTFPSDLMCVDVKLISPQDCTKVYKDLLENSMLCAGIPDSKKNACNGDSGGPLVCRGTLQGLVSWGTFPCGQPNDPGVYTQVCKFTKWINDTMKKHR
FGF22 binding: binders of recombinant human FGF22 by thermal shift | Q9HCT0 | SYPRO orange fluorescence; percent of sucrose octasulfate shift, DMSO zero | activity (Tm shift, normalised), % at 9.99 µM | 1.5% of 340,000 active;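 active = mean Tm shift, scaled 0 neutral to 100 positive control, at about 1.3% or above, every replicate too, limit read from the data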
Target sequence (Q9HCT0 whole entry, looked up): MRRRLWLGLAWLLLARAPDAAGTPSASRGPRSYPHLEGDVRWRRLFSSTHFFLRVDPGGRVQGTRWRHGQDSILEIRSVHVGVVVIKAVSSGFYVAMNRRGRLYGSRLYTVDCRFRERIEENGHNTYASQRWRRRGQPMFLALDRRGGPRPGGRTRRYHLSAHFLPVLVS
ADAM17 inh: inhibitors of human ADAM17 | P78536 | recombinant ADAM17, EDANS/DABCYL FRET peptide cleavage | inhibition, % at 6.95 µM | 0.83% of 370,000 active;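 active = inhibition above the mean of compounds lying between control limits plus 3 SD, set per campaign, cut at about 8.5% in these data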;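 note: 0% = DMSO-only wells as the low control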
ADAM10 inh: inhibits human ADAM10 | O14672 | recombinant ADAM10, EDANS/DABCYL FRET peptide cleavage, 3 h | inhibition, % at 7 µM | 0.62% of 370,000 active | AID 720582;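 active = inhibition above a per-campaign cutoff equal to the mean of compounds falling between control-based bounds plus 3 SD, cut at about 20% in these data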;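 note: 0% = DMSO wells while the 100% control is not disclosed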
* marks the source's active call; other numbers are inactive results; i = inactive; · = no result shown. Only some compounds are listed: those with a hit (about 3.8% of all), similar ones and a draw of the others.

SMILES	rRNA inh HTS	proKLK7 act	FGF22 binding	ADAM17 inh	ADAM10 inh
Cc1cccc(S(=O)(=O)NC(=O)C2(C)CCN2C(=O)c2ccccc2CCc2ccccc2)c1 (centres undefined)	-50*	-1	0	-2	3
CN1C(=O)S/C(=C\c2ccc(-n3cncn3)cc2)C1=O	-22*	1	43	-1	-3
C/C(N)=C(/C#N)C(=O)CSc1nnc(-c2ccccc2)n1C	9	0	0	-8	-11
COc1ccc(-c2csc(Nc3ccc(S(=O)(=O)Nc4cc(C)on4)cc3)n2)cc1C	-47	1	44*	0	3
CN(C)c1ccc(CNC(=O)C2(C)Cc3c(-c4ccc5c(c4)OCO5)ccnc3O2)cc1 (centres undefined)	-15*	0	0	1	-18
CCOC(=O)CNC(=O)N1CCCC(C(=O)c2ccc3c(c2)OCO3)C1 (centres undefined)	7	-1	43*	-5	-10
O=C(Nc1ccc(F)cc1)N[C@H]1CC[C@H](CCn2cc(-c3ccccc3F)nn2)O[C@@H]1CO	0	·	1	·	·
CCCSCCCNC(=O)Cn1nc(CC)n2c(cc3c(OC)cccc32)c1=O	11	0	0	-52	-227
COc1ccc(-c2ccc3c(c2)O[C@@H](CN(C)Cc2ccccc2C(=O)O)[C@@H](C)CN([C@@H](C)CO)S3(=O)=O)cc1	-6	·	1	·	·
O=C(C[C@H]1CC[C@@H]2[C@H](COC[C@H](O)CN2Cc2nccs2)O1)NCc1ccccc1F	2	·	0	·	·
CC(C)(C)NC(=O)CSCc1c(Cl)cccc1Cl	-31*	0	0	0	1
COc1c(OC(C)=O)ccc(/C=N\NC(=O)c2ccc(Br)cc2)c1[N+](=O)[O-]	-19	-1	45*	1	-2
Cn1cc(CN2CCN(CCO)CC2)c(-c2ccc(Oc3ccccc3)cc2)n1	·	1	43*	-2	3
CS(=O)(=O)Cc1ccc(C(=O)Nc2cccc(-c3nc4ccccc4[nH]3)c2)cc1	0	0	0	0	6
C[C@@H]1CN([C@@H](C)CO)S(=O)(=O)c2ccc(/C=C/c3ccccc3)cc2O[C@@H]1CN(C)C(=O)Nc1ccc(F)cc1	2	·	1	·	·
CC(=O)Oc1ccccc1C(=O)C=Cc1cccc([N+](=O)[O-])c1	-45*	0	0	-4	2
OCCNCCSc1ccc(Cl)cc1	·	0	43*	1	-3
CN(C)C(=O)C[C@@H]1C=C[C@@H](NC(=O)NC2CCCC2)[C@@H](CO)O1	2	·	0	·	·
C[C@H]1CN([C@@H](C)CO)S(=O)(=O)c2ccc(-c3cccc(C#N)c3)cc2O[C@H]1CN(C)C(=O)c1ccc(F)cc1	-9	·	-1	·	·
O=S(=O)(Nc1ccc(-c2ccccc2)cc1)c1ccccc1	0	0	0	7	12
Cc1cccc(C)c1NC(=O)C1(N2C(=O)CC2c2ccccc2)CCCCC1 (centres undefined)	5	0	44*	0	1
Cn1c(SCc2cccc(F)c2)nnc1-c1ccccn1	·	-1	·	0	9
CCC(=O)N(C)CCc1cc2c(c(OC)c1/C=N/NS(=O)(=O)c1ccc(C)cc1)OCO2	-25*	0	0	-6	-7
C[C@H](C(=O)O)c1cccc(C(=O)c2ccccc2)c1	·	0	0	-4	0
O=C1OCC2=C1C(c1ccc(F)cc1)c1cc3c(cc1N2)OCO3 (centres undefined)	·	3	43*	-109	-320
SMILES	rRNA inh HTS	proKLK7 act	FGF22 binding	ADAM17 inh	ADAM10 inh
CCOc1ccc(NC(=O)CSc2nnc(Cn3cnc([N+](=O)[O-])n3)n2CC)cc1	10	0	43*	0	-6
CCOc1ccccc1N(C(=O)c1ccccc1Cl)C1=NC(C)(C)CS1	-23*	1	0	2	5
CCOC(=O)C1C(=O)C=C(c2cccs2)CC1c1ccccc1 (centres undefined)	-28*	0	1	-3	-9
CO[C@@H]1CN(C)C(=O)c2cc(NS(=O)(=O)c3c(C)noc3C)ccc2OC[C@H](C)NC[C@@H]1C	2	·	0	·	·
CCCCOc1ccc(C(=O)N/C(=C/c2cccc([N+](=O)[O-])c2)C(=O)O)cc1	11	0	52*	-2	2
COc1cc2cc(Oc3ccc4ccc(=O)oc4c3)c(=O)oc2cc1OC(=O)/C=C/c1ccccc1	15	0	0	-9	-32
CN(C)CC(=O)Nc1ccc2c(c1)[C@H]1C[C@@H](CC(=O)N3CCOCC3)O[C@H](CO)[C@H]1O2	3	·	0	·	·
Nc1nc(=S)ss1	-13*	0	-1	-1	2
CN(CC(=O)Nc1cccc(F)c1)C(=O)c1ccc(NC2CC2)c([N+](=O)[O-])c1	6	0	-1	1	14
COC(=O)c1ccc2c(c1)C(C)(C)C(/C=C/c1ccc(OC)c(OC)c1OC)=[N+]2C	·	-4	·	-1	-40
CN(C)c1ccc(-c2cc3ccccc3c(=O)o2)cc1	2	3	0	-29	-67
CCCCCC(=O)Nc1nc(C)c(-c2csc(Nc3cc(OC)ccc3OC)n2)s1	3	-3	44*	0	2
Cc1cc2c(c(=O)o1)C(CCC1CCCCC1)C(C#N)=C(N)O2 (centres undefined)	-21*	0	0	-3	-2
COc1cc(OC)c(C(=O)OCN2C(=O)c3ccccc3C2=O)cc1OC	2	1	0	1	2
Nc1nnc2cc(Cl)ccc2n1	5	0	44*	-4	-18
[O-]/[N+](=C\c1ccccc1)[C@@H]1CCCC[C@@H]1/[N+]([O-])=C/c1ccccc1	·	0	·	-6	-9
C[C@H](CO)N1C[C@H](C)[C@@H](CN(C)C(=O)Nc2ccc3c(c2)OCO3)OCCCC[C@H](C)Oc2ccc(NC(=O)c3ccncc3)cc2C1=O	-3	·	0	·	·
Cc1ccc(NC(=O)CN2C(=O)S/C(=C\c3ccc(-c4cccc(C(=O)O)c4C)o3)C2=O)cc1C	6	-1	44*	-1	-4
Cc1ccccc1OCC(=O)NNC(=O)CCN1C(=O)c2ccccc2C1=O	14	0	43*	-3	-4
CC(=O)N1CCc2cc(N=NC3=C(O)CC(C)(C)CC3=O)ccc21	-15	0	43*	3	8
CC(=O)Nc1ccc(C(=O)Nc2ccc(S(=O)(=O)N3CCCCC3)cc2)cc1	-3	0	0	2	9
N#Cc1nc(-c2ccccc2F)oc1NC1CCCCC1	-15	-3	0	-316	i
COc1ccc2c3c(n(C)c2c1)[C@@H](CO)N(CC1CCOCC1)CC31CN(C(C)=O)C1	6	·	·	·	·
CCCNC(=O)N[C@@H]1C=C[C@@H](CC(=O)NC2CCCCC2)O[C@H]1CO	0	·	0	·	·
Cc1cccc(OCCC(=O)N(C)CC(=O)Nc2cccc3ccccc23)c1	-20*	0	0	1	4
COc1ccc(-c2[nH]ncc2CN(C)CC2CCCCO2)cc1F (centres undefined)	19	-1	43*	-3	-8
